BJeLR lethal = BJeLR cell viability loss | BJeLR (HRASV12) viability, CellTiter-Glo ATP luminescence, 48 h | inhibition, % (no concentration beside the values) | 300,000 compounds, 0.17% hits; in the data active = inhibition above about 50%
CCHF vOTU inh = CCHFV vOTU protease inhibition. AID 651958. inhibition, % at 11.5 µM. 370,000 compounds, 0.55% hits. Pep-AMC fluorescence; in the data active = inhibition above about 30%
Sa RN4220 lethal = S. aureus RN4220 growth inhibition | OD600, 16 h | inhibition, % (no concentration beside the values) | 330,000 compounds, 0.33% hits; in the data active = inhibition above about 85%
ugtP null kill = growth inhibition of S. aureus ugtP deletion strain; S. aureus RN4220 ugtP deletion, OD600 growth, 16 h; growth inhibition, % (test concentration not listed); 330,000 compounds, 0.54% hits; AID 1259309; in the data active = growth inhibition above about 68%
PfHsp40 rescue = rescue of PfHsp40-mediated yeast toxicity; 340,000 compounds, 0.68% hits; growth rescue, % at 12.5 µM; S. cerevisiae expressing PfHsp40, growth rescue, ATP luminescence; in the data active = growth rescue above about 28%, passing the limit was not always enough;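 also: yeast W303a lacking pdr1 and pdr3 grown in galactose medium; growth measured after three days at 30 °C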
Each line names hits and unclear results; the compound was inactive in the other large screens. Rows were chosen to be rich in hits. Some 1.6% of all compounds tested hit in one or more screens of this group.

Cc1ccc(NN=C2CS(=O)(=O)N(C)c3ccsc32)cc1	Sa RN4220 lethal 98.8 (no result: BJeLR lethal, CCHF vOTU inh, PfHsp40 rescue)
Cc1ccccc1C=CC1=NCCN1	none (no result: BJeLR lethal, CCHF vOTU inh, PfHsp40 rescue)
CCC1=C(OC(=O)N(CC)CC)N2C(=O)OC(=NCCc3c[nH]c4ccccc34)[C@]2(C)C2C1=CCC1C(=O)NC(=O)C12 (stereo partly drawn)	none (no result: BJeLR lethal, CCHF vOTU inh, PfHsp40 rescue)
COC(=O)C1=C(C(=O)OC)C2N(Cc3ccccc3)c3ccccc3[C@@]23CC(C(=O)OC)N(C(=O)NC2CCCCC2)C3=N1 (stereo partly drawn)	none (no result: BJeLR lethal, CCHF vOTU inh, PfHsp40 rescue)
O=C(NC(C(=O)N/N=C/c1cc([N+](=O)[O-])ccc1O)c1n[nH]c(=O)c2ccccc12)c1ccccc1 (stereo not drawn)	PfHsp40 rescue 82 (no result: Sa RN4220 lethal, ugtP null kill)
CC(=O)c1ccc(C(=O)Nc2nnc(-c3ccc(Cl)cc3)o2)cc1	Sa RN4220 lethal 98, ugtP null kill 99
N#CC(C#N)=C(Nc1ccc(F)cc1)SCc1cccc(Br)c1	Sa RN4220 lethal 100, ugtP null kill 96
CCC(C)C(CNC(CNC)C(C)O)NCCc1ccc(OC)cc1 (stereo not drawn)	none (no result: BJeLR lethal, CCHF vOTU inh, PfHsp40 rescue)
NC(=O)C1CC2(CC(c3cccc(NC(=O)CC(c4ccccc4)c4ccccc4)c3)=NO2)CN1C(=O)C1CCC(=O)N1 (stereo not drawn)	none (no result: BJeLR lethal, CCHF vOTU inh, PfHsp40 rescue)
Clc1ccc(OCCCNCc2ccccc2)c2ccccc12	Sa RN4220 lethal 100, ugtP null kill 95
O=C(COc1ccc(Cl)cc1)NCC(=O)NN=Cc1cccs1	none (no result: BJeLR lethal, CCHF vOTU inh, PfHsp40 rescue)
O=c1cc(-c2ccccc2)oc2cc(O)c(O)c(O)c12	PfHsp40 rescue 141 (no result: BJeLR lethal)
COc1ccc(C=O)cc1OS(=O)(=O)c1ccc(NC(C)=O)cc1	PfHsp40 rescue 42
O=[N+]([O-])c1cccc(-c2nc(-c3cccs3)c(-c3cccs3)[nH]2)c1	none
O=C(Nc1nnc(-c2ccccc2)o1)c1ccc(Cl)cc1	Sa RN4220 lethal 96, ugtP null kill 99, PfHsp40 rescue 252
O=C1CN(C(=O)C=Cc2cccc(Cl)c2)c2ccccc2N1	none (no result: BJeLR lethal, CCHF vOTU inh, PfHsp40 rescue)
COC(=O)[C@]1(Cc2ccccc2)NC(c2ccc(-c3ccccc3)cc2)C2C(=O)N(C)C(=O)C21 (stereo partly drawn)	none (no result: BJeLR lethal, CCHF vOTU inh, PfHsp40 rescue)
CN1CCN(C2CCN(c3ccc(Nc4nnc(Cl)c(Nc5ccccc5S(C)(=O)=O)n4)c(OC(CF)CF)c3)CC2)CC1	PfHsp40 rescue 329 (no result: BJeLR lethal)
CCC(=O)NC(=S)Nc1ccc(NC(=O)c2ccco2)cc1	none
O=C(NN=Cc1sc2ccccc2c1O)c1ccccc1	none (no result: BJeLR lethal, CCHF vOTU inh, PfHsp40 rescue)
CN(C)S(=O)(=O)Oc1cccc(C(=O)Nc2ccccc2Cl)c1	none
O=C(COC(=O)c1cccs1)Nc1cccc(S(=O)(=O)NC2=NCCCCC2)c1	none
O=[N+]([O-])c1ccc(O)c(/C=N/Nc2ccccn2)c1	PfHsp40 rescue 308 (no result: Sa RN4220 lethal, ugtP null kill)
Cc1ccccc1NC(=O)CCC(=O)NN=Cc1cc([N+](=O)[O-])ccc1O	Sa RN4220 lethal 95, ugtP null kill 85 (no result: BJeLR lethal, CCHF vOTU inh, PfHsp40 rescue)
O=C(Nc1ccc(OC(F)F)cc1)Nc1cccc(C(F)(F)F)c1	ugtP null kill 90.1
O=[N+]([O-])c1ccc(-c2nc(-c3cccs3)c(-c3cccs3)[nH]2)cc1	PfHsp40 rescue 437.9
CCCCn1nc2cc(C(=O)NC(C)C3CCCCC3)ccc2c1OCC (stereo not drawn)	none (no result: BJeLR lethal, CCHF vOTU inh, PfHsp40 rescue)
Cn1c(=O)cc(OCC(=O)N2CCN(c3cccc(C(F)(F)F)c3)CC2)c2ccccc21	PfHsp40 rescue 48
CN(C)C(CNC(=O)c1cccc(S(=O)(=O)Nc2ccccc2Cl)c1)c1ccccc1 (stereo not drawn)	none (no result: BJeLR lethal)
O=S(=O)(N[C@@H]1C[C@H]2CC[C@@H]1C2)c1cccs1	none
Fc1ccc2nc3[nH]c4ccccc4c3nc2c1	PfHsp40 rescue 47.4
CC(=O)c1c(C)[nH]c(C(=O)Nc2nc(-c3ccc(Cl)cc3)cs2)c1C	ugtP null kill 90.3
Cc1ccc2c(Cl)cc(Cl)c(O)c2n1	Sa RN4220 lethal 99.4, ugtP null kill 99.1 (no result: BJeLR lethal)
Cc1cc(C)cc(-n2c(C)cc(C=NNC(=O)COc3cccc4cccnc34)c2C)c1	none (no result: BJeLR lethal, CCHF vOTU inh, PfHsp40 rescue)
CCN(CC)S(=O)(=O)c1cccc(C(=O)NCC(c2ccccc2)N(C)C)c1 (stereo not drawn)	PfHsp40 rescue 97
O=C(COC(=O)c1ccc([N+](=O)[O-])s1)NC(c1ccccc1)c1ccccc1	none (no result: Sa RN4220 lethal, ugtP null kill)
Clc1ccccc1Nc1nnc(-c2ccncc2)s1	BJeLR lethal 85
O=S1(=O)N=C(NN=C/C=C/c2ccccc2)c2ccccc21	none (no result: BJeLR lethal, CCHF vOTU inh, PfHsp40 rescue)
Cc1cccc(CSC(=N)N)c1	none
O=C(NN=Cc1ccc(Cl)cc1)c1sccc1OCc1ccc(F)cc1	none (no result: BJeLR lethal, CCHF vOTU inh, PfHsp40 rescue)
Cc1ccc(C(C)NC(=S)NCc2ccc(F)cc2)c(C)c1 (stereo not drawn)	PfHsp40 rescue 117.4
O=[N+]([O-])c1cc(CN2CCN(c3cccc(C(F)(F)F)c3)CC2)c2cccnc2c1O	ugtP null kill 86, PfHsp40 rescue 48
COc1cc(C(=O)OC2C[C@H]3CC[C@@H](C2)N3C)ccc1O (stereo partly drawn)	none
Cc1ccc2c(c1)COc1c3ccc(C(=O)N4CCCCC4)cc3nn1-2	none
CC(N=Cc1cc([N+](=O)[O-])ccc1O)c1ccccc1 (stereo not drawn)	Sa RN4220 lethal 85
CNC(=O)c1c(NC(=O)CS(=O)(=O)c2ccccc2)sc(C)c1C	PfHsp40 rescue 51
NC(=O)C1CC2(CC(c3cccc(NC(=O)CC(c4ccccc4)c4ccccc4)c3)=NO2)CN1C(=O)COc1ccc(Cl)cc1 (stereo not drawn)	none (no result: BJeLR lethal, CCHF vOTU inh, PfHsp40 rescue)
O=C(O)c1cccc2c3c([nH]c12)CCCC3	PfHsp40 rescue 128
O=C1c2ccccc2C(O)(c2ccccc2)N1c1ccc([N+](=O)[O-])cc1Cl (stereo not drawn)	PfHsp40 rescue 204.5 (no result: BJeLR lethal)
COc1ccc(CC(=O)NN=Cc2cccs2)cc1OC	none (no result: BJeLR lethal, CCHF vOTU inh, PfHsp40 rescue)
Oc1ccc2c3c1O[C@H]1c4[nH]c5ccccc5c4C[C@@]4(O)[C@@H](C2)N(CC2CC2)CC[C@]314	none (no result: BJeLR lethal, Sa RN4220 lethal, ugtP null kill)
CC(C)(C)OC(=O)NCc1ccc(CNC(=O)c2[nH]cnc2C(=O)Nc2ccccc2F)cc1	none (no result: BJeLR lethal, Sa RN4220 lethal, ugtP null kill, PfHsp40 rescue)
O=c1c2c([nH]c3ccccc13)CCCC2	none
CCC(C(=O)OC)n1cnc2scc(-c3ccc(C)c(C)c3)c2c1=O (stereo not drawn)	PfHsp40 rescue 166
Cc1cc(C)nc(NN=C2CCCC/C2=C\c2ccccc2)n1	none (no result: BJeLR lethal, CCHF vOTU inh, PfHsp40 rescue)
O=C(N/N=C/c1sc2ccccc2c1O)c1cccc2ccccc12	PfHsp40 rescue 32.3 (no result: Sa RN4220 lethal, ugtP null kill)
O=[N+]([O-])c1cc(Br)c(O)c(C=NNc2nc3ccccc3s2)c1	ugtP null kill 84 (no result: BJeLR lethal, CCHF vOTU inh, PfHsp40 rescue)
COc1ccc(C(=O)N/N=C/c2sc3ccccc3c2O)cc1	PfHsp40 rescue 262.1 (no result: CCHF vOTU inh, Sa RN4220 lethal, ugtP null kill)
Fc1ccc(-c2nc(-c3cccs3)[nH]c2-c2ccc(F)cc2)cc1	PfHsp40 rescue 128.6
O=C(c1ccc2c3n(nc2c1)-c1ccccc1CO3)N1CCCCC1	BJeLR lethal 60
Cc1cc(=O)[nH]c(NN=Cc2ccc(-c3ccc(F)cc3)o2)n1	none (no result: BJeLR lethal, CCHF vOTU inh, PfHsp40 rescue)
CCc1ccc(C(C)NC(=S)NCc2ccc(F)cc2)cc1 (stereo not drawn)	PfHsp40 rescue 227.2
O=C(N/N=C/c1cc([N+](=O)[O-])ccc1O)C12CC3CC(CC(C3)C1)C2	none (no result: Sa RN4220 lethal, ugtP null kill)
c1ccc2sc(NC3=NCCN3)nc2c1	PfHsp40 rescue 186
CC(C)(c1cc(Br)c(O)c(Br)c1)c1cc(Br)c(O)c(Br)c1	PfHsp40 rescue 330.7 (no result: BJeLR lethal, Sa RN4220 lethal, ugtP null kill)
O=c1c(-c2nnc(SCc3ccc(Cl)c(Cl)c3)o2)cccn1Cc1ccccc1	ugtP null kill 86.3
COC(=O)C1=C(c2cc3ccccc3s2)CC2CCC1N2C(=O)NCCS(C)=O (stereo not drawn)	none (no result: BJeLR lethal, CCHF vOTU inh, PfHsp40 rescue)
CC(C)Oc1cc(C(=O)N2CCC(N3CCCCC3)CC2)ccc1Nc1nnc(Cl)c(Nc2ccccc2S(C)(=O)=O)n1	none (no result: BJeLR lethal, CCHF vOTU inh, Sa RN4220 lethal, ugtP null kill)
CC1C(=NO)CC(c2ccccc2)NC1c1ccccc1 (stereo not drawn)	none (no result: BJeLR lethal, CCHF vOTU inh, PfHsp40 rescue)
